Screens deposited in PubChem by National Center for Advancing Translational Sciences (NCATS).
Only some compounds are listed: those with a hit (about 2.2% of all), similar ones and a draw of the others.
Abeta rescue: compounds reversing amyloid beta toxicity in yeast; yeast expressing A-beta42, growth rescue, OD600, 48 h; response scale: 0% DMSO, 100% iron-clioquinol control; Potency, µM (doses to about 46.1 µM), actives largely listed as activators; 410,000 compounds, 0.063% hits; also: nearly all actives have a fitted effect of over 55% in size
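Growth rescue measured by 600 nm absorbance after 48 h yeast culture at 30 C with compound. Values normalized between DMSO and an equimolar ferric chloride plus clioquinol control.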
Mito fusion yeast: inhibitors of mitochondrial division or activators of mitochondrial fusion | S. cerevisiae fusion-defective mutant growth rescue, CellTiterGlo 48 h | Potency, µM (series often up to 46.1 µM), for the others: at the top dose growth rescue (activation), most hits filed as activators | 320,000 compounds, 0.23% hits | AID 485298; also: % of control where 0% means no effect; nearly all actives have a fitted effect of over 45% in size
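Temperature-sensitive fusion-defective S. cerevisiae (e.g. fzo1-1, mgm1-5) were grown with compound in YPEG medium (3% ethanol, 3% glycerol) for 48 hours at 37C. Growth rescue was measured as viability by CellTiterGlo luminescence after 10 minutes at ambient.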
FUS yeast rescue: FUS proteinopathy suppression in yeast; S. cerevisiae FUS-expressing, growth rescue, OD600, 24 h; Potency, µM (doses to about 76.6 µM), actives largely listed as activators; 390,000 compounds, 0.24% hits; AID 1347120;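 also: plate controls were DMSO vehicle for no effect and reference control for full effect; nearly all actives have a fitted effect of over 55% in size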
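Absorbance at 600 nm, taken 24hr after compound addition, measured rescue of FUS-yeast growth at 30C. Induction used 2% galactose with seeding at OD 0.005. Controls: CP55940 from 92uM final, DMSO only.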
aSyn yeast inh: rescues yeast growth from alpha-synuclein toxicity; Yeast expressing alpha-synuclein, growth rescue, BacTiter-Glo, 24 h; Potency, µM (doses to about 46.1 µM), for inactives: at the highest dose growth rescue (activation), actives largely listed as activators; 370,000 compounds, 0.14% hits; AID 652106; also: % of control where 0% means no effect; nearly all actives have a fitted effect of over 65% in size
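Screening used galactose-induced yeast with toxic alpha-synuclein levels, exposed to compound for 24 hr at 30 deg C. Cell growth, read with BacTiter-Glo luminescence, gave the measured signal.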
TDP43 rescue: TDP-43 toxicity inhibition in yeast; TDP-43 expressing yeast growth rescue, BacTiter-Glo, 24 h; Potency, µM (titrated, usually from 46.1 µM), inactives show top-dose growth rescue (activation), most hits filed as activators; 410,000 compounds, 1.8% hits; AID 652104; also: % of control where 0% means no effect; nearly all actives have a fitted effect of over 50% in size
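Cell-based yeast growth screen: TDP-43 expression induced in galactose, inoculum OD600=0.02 after raffinose pregrowth to mid-log. Read-out BacTiter-Glo luminescence at 24 hr, 30 deg C; inhibition of toxicity seen as signal increase.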
The depositor's hits bear a star; i = inactive; ? = inconclusive; . = not tested or not shown; [ ] = remark or other dose. Calls follow the shape of the dose curve; as a rule, active = well fitted curve in the direction sought with a large enough effect; inconclusive = small, poorly fitted or top-dose-only effect, or another doubt; inactive = no such curve, though single readings can be large; an effect the other way counts as inactive or inconclusive. Potency is read from the fitted curve at half-maximal effect.

SMILES | Abeta rescue | Mito fusion yeast | FUS yeast rescue | aSyn yeast inh | TDP43 rescue
Cc1ccc(NC(=S)NCc2ccc3c(c2)OCO3)cc1 | i | 5% | i | -3% | 22µM*
COc1ccc(-c2nc3ccc(Br)cn3c2Cc2ccccc2)cc1OC | i | . | i | -1% | 15%
Cc1cc(Nc2cccc(C(=O)O)c2)n2nc(C)nc2n1 | i | . | i | . | 2%
CSc1ccc(/C=C/C(=O)OCC(=O)NC2CCCC2)cc1 | i | . | i | -1% | 20µM*
O=C(NCC1CCCO1)c1ccc(COc2ccccc2Br)cc1 (stereo not drawn) | i | -25% | i | -9% | 13µM*
CC(=O)C1=C(c2ccc(Cl)c(Cl)c2)N(C(C)=O)n2cnnc2S1 | i | . | i | . | 10µM*
CCN(CC(=O)Nc1ccccc1C(F)(F)F)C(=O)c1ccc2c(c1)NC(=O)C(C)S2 (stereo not drawn) | i | . | i | 2% | 11%
Nc1ccc2nc(-c3cccc(-c4nc5ccc(N)cc5[nH]4)c3)[nH]c2c1 | ? | -7% | i | 2% | 14µM*
CCNC(=O)c1ccc2c(c1)sc1nc(-c3cccc(OC)c3)cn12 | i | . | i | . | 16µM*
COc1cc(-c2ccno2)ccc1S(=O)(=O)N1CCN(c2ccc(C(C)=O)cc2)CC1 | i | . | i | . | 24%
CSc1ncccc1C(=O)Nc1nc2ccc(Oc3ccccc3)cc2s1 | i | 13µM* | i | 10% | 18%
COc1ccccc1NC(=O)c1c(C)cc(C)nc1SCC(=O)Nc1ccc(C)cc1 | i | . | ? | . | 18µM*
CC(C)(C)c1nnc(N/N=C/c2ccccc2O)n(N)c1=O | 11µM* | -4% | i | 18µM* | 13%
O=C(CCc1ccccc1)N[C@H]1[C@@H](OC(=O)c2ccc([N+](=O)[O-])cc2)CCC[C@]12C(=O)N(Cc1ccccc1)c1ccccc12 | . | . | i | . | .
CN(C)c1ccc(-c2csc(C(C)(O)c3ccc(F)c(F)c3)n2)cc1 (stereo not drawn) | ? | . | i | 11% | 11%
CCOC(=O)[C@]12CCCC=C1N(Cc1ccc(OC)cc1)C(=O)[C@@H]2CC(=O)NCC12CC3CC(CC(C3)C1)C2 | . | . | 18µM* | . | .
COc1ccc(CNC(=O)C2(CC3CC(c4ccccc4)=NO3)CCN(C(=O)Cc3ccc(F)cc3)CC2)cc1 (stereo not drawn) | i | . | i | 5% | 8%
CN(C(=O)C1CCN(c2cncnc2)CC1)C1CCCCC1 | . | . | i | . | .
Cc1cc(S(=O)(=O)c2ccc([N+](=O)[O-])cn2)ccc1Br | i | . | i | -22% | 1µM*
COc1ccc(C2C3=C(N=C4SCC(=O)N42)c2ccccc2CC3)cc1 (stereo not drawn) | i | 14% | ? | -2% | 0%
Cc1ccc(C2=CC(=O)C[C@H](c3ccc(F)cc3)C2)cc1 | i | ? | i | 14% | 16µM*
CN(C)S(=O)(=O)c1ccc2nc(COCc3nc4ccc(S(=O)(=O)N(C)C)cc4[nH]3)[nH]c2c1 | . | . | i | . | .
CCOC(=O)c1cccc2c1-c1ccccc1/C2=N/O | i | 15% | i | -13% | 14µM*
CS(=O)(=O)c1ccc2nc(NC(=O)c3ccc(Cl)cc3)sc2c1 | i | -1% | i | 4% | .
O=C(N[C@H]1C[C@@H]2O[C@H](CO)CC[C@@H]2O[C@@H]1CCc1ccc(-c2cccnc2)cc1)c1cccc(F)c1 | . | . | i | . | .
SMILES | Abeta rescue | Mito fusion yeast | FUS yeast rescue | aSyn yeast inh | TDP43 rescue
Cc1ccc(NS(=O)(=O)c2ccc3[nH]c4c(c3c2)CCCCCC4)cc1Cl | i | . | 22µM* | -22% | -7%
CC(C)COC(=O)NCCCOC(=O)Nc1ccccc1 | i | 2% | i | 3% | 18%
Nc1c(C(=O)c2ccc(Cl)cc2)oc2ccccc12 | i | 25µM* | . | 1% | 15%
Cc1ccccc1CNC(=O)CCC(=O)N1CCSc2ccccc21 | i | . | i | . | 24%
C1=Cc2ccccc2/C1=C(\Cc1ccncc1)Oc1ccncc1 | . | . | . | -9% | .
COc1cccc(CC(=O)OC(C)C(=O)Nc2ccc(Cl)cn2)c1 (stereo not drawn) | i | -10% | i | -4% | 0%
C=CCN1C[C@@H](COCc2ccccc2)Oc2cc(F)ccc2S1(=O)=O | . | . | i | . | .
COc1ccccc1NS(=O)(=O)c1cc(C(=O)Nc2ccc(S(=O)(=O)Nc3onc(C)c3C)cc2)ccc1C | i | . | . | -7% | -19%
NC(=Nc1cccc(F)c1)NC(=O)OCc1ccccc1 | . | . | i | . | .
Cn1cnc([N+](=O)[O-])c1S(=O)(=O)Oc1ccccc1 | i | . | i | -6% | 13µM*
Cc1onc(-c2ccccc2Cl)c1C(=O)Nc1ccc(Br)cc1 | i | 14% | i | 2% | 11µM*
CCCOc1ccc(C(=O)NNC(=S)NC(=O)c2cc(-c3ccc(Cl)cc3)nc3ccccc23)cc1 | i | 0% | i | 4% | 13µM*
CC(=O)Nc1ccc(-c2ccnc3c2CC(C)(C(=O)Nc2ccc(Cl)c(C(F)(F)F)c2)O3)cc1 (stereo not drawn) | i | . | ? | -35% | 35µM*
CC1(C(=O)Nc2ccc3c(c2)OCCO3)CCN1C(=O)c1ccccc1CCc1ccccc1 (stereo not drawn) | i | . | i | 2% | 14µM*
CCC(C)c1ccc(NC(=O)c2c([N+](=O)[O-])cnn2CC)cc1 (stereo not drawn) | i | 10% | i | 17% | 20µM*
NC(=S)NN=C1c2ccccc2-c2ccccc21 | i | 30% | i | 10% | 18µM*
CCCC(=O)N1CCC1(C)C(=O)NS(=O)(=O)c1ccc(OC)cc1 (stereo not drawn) | i | . | i | -12% | -5%
CC1CC1C(=O)Nc1nc(-c2ccccc2)cs1 (stereo not drawn) | i | 8% | i | -6% | 18µM*
COc1ccc(/C(N)=N/OC(=O)CCC2CCCC2)cc1OC | i | -7% | i | 1% | ?
O=C(O)c1ccccc1-c1cc2ccccc2[nH]1 | i | . | i | 2% | -3%
COc1ccc(C2C3=C(N=C4SCC(=O)N42)c2ccccc2CC3)cc1OC (stereo not drawn) | i | 1% | 35µM* | 1% | -25%
COc1ccc(NC(=O)Cn2c(=O)n(CCCC(=O)NCCc3ccc(C)cc3)c(=O)c3ccccc32)cc1Cl | i | . | i | . | 15%
COc1ccc(-c2nc3ccc(Br)cn3c2Cc2cccc(Cl)c2)cc1OC | i | . | ? | ? | 22µM*
CCN=c1scc(-c2ccco2)n1/N=C/c1ccc(OC)c(O)c1 | i | 5% | . | -3% | ?
